The source of these data is PubChem BioAssay.

Activity calls are given as the source filed them. Unless noted, how the calls were made is not given here.

Experiment [1] concerns XIP peptide (Xip251-270) binding. In words: small-molecule binders of XIP peptide, primary screen, biochemical, small-molecule microarray, fluorescence 635/667 nm, 0.1 µg/mL protein (AID 1182). Particulars: fluorescent protein binding, 635 nm, higher = more signal, called active from +8 up or from −8 down.
The next experiment relates to XIP peptide (Xip251-270). Nature of the experiment: small-molecule binders of XIP peptide, primary screen, biochemical, small-molecule microarray, fluorescence 635/667 nm, 0.5 µg/mL protein (AID 1183). Particulars: small-molecule microarray binding, fluorescence 635 nm; higher = more signal.
Experiment [2] is described as follows: Plasmodium falciparum growth inhibition, primary screen, strain 3D7, DAPI fluorescence, 100 nL (AID 1184).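 Further: parasites grown inside human red blood cells in medium with human serum.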 Particulars: P. falciparum 3D7 growth, 3 d, higher = more signal.
The target in experiment [3] is Homeobox protein Hox-A13 (Mus musculus) (UniProt Q62424). Nature of the experiment: inhibitors of HoxA13-DNA binding, primary screen, biochemical, fluorescence polarization, labeled oligonucleotide (AID 1185). Particulars: 15 min, higher = more signal, called active from +8 up or from −8 down. (In general: In fluorescence polarisation assays a small probe gives low polarisation when free and higher when bound to something large.)
Homeobox protein Hox-A13 (Mus musculus), sequence (Q62424 whole entry, looked up): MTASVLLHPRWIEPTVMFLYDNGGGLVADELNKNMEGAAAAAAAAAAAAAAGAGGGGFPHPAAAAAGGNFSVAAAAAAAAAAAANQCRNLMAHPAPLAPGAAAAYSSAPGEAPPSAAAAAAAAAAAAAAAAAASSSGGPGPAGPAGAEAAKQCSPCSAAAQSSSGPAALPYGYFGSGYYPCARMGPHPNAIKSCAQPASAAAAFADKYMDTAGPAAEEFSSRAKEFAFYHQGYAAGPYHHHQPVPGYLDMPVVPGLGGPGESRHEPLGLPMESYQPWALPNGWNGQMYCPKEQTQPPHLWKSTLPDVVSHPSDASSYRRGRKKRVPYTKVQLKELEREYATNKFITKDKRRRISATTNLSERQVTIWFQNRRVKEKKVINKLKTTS

Experiment [4] is described as follows: inhibitors of hydroxyurea-induced Chk1 phosphorylation, primary screen, imaging, HeLa, phospho-Chk1 antibody, percent positive cells (AID 1186). Particulars: hydroxyurea-induced phospho-Chk1 immunofluorescence imaging, higher = more signal.
Experiment [5] in a line: inhibitors of hydroxyurea-induced Chk1 phosphorylation, primary screen, imaging, HeLa, phospho-Chk1 nuclear intensity (AID 1187). Particulars: hydroxyurea-induced phospho-Chk1 immunofluorescence imaging, higher = more signal.

Consider `[N-]=[N+]=Nc1ccccc1C[C@]1(C(=O)N2CCOCC2)N=C(c2ccc(OCCCO)cc2)O[C@H]1c1ccccc1N=[N+]=[N-]`, for which the composite z-score is 0.986 (inactive) in experiment [1] and 0.721 in the experiment on XIP peptide (Xip251-270). In addition, the z-score was -2.32 in experiment [2], -3.58 (inactive) in experiment [3], -1.46 (inactive) in experiment [4] and -2.06 (inactive) in experiment [5].

Consider `CC(C)OC(=O)CC(=O)CC(O)c1cccc([N+](=O)[O-])c1` (stereo unspecified), for which the composite z-score in experiment [1] was 0.52 (inactive); with XIP peptide (Xip251-270), 0.089. Moreover, the z-score in experiment [2] is -0.165; in experiment [3], -0.516 (inactive); in experiment [4], -0.242 (inactive); in experiment [5], -0.299 (inactive).

`C#CCN1[C@@H](Cc2ccccc2)C(=O)O[C@H](Cc2ccccc2)[C@@H]1/C=C/C1CC1`: the composite z-score in experiment [1] was -0.157 (inactive); in the experiment with XIP peptide (Xip251-270), 0.5. Also, the z-score in experiment [2] was -1.18; in experiment [3], -0.571 (inactive); in experiment [4], -0.352 (inactive); in experiment [5], -0.267 (inactive).

As to `CC(C)=CCCC=C(C)C(O)C1C=CC2C(=O)N(c3ccccc3)C(=O)C2N1Nc1ccc(C#N)cc1` (stereo unspecified), the composite z-score in experiment [1] was 1.1 (inactive); in the experiment on XIP peptide (Xip251-270) it was 0.621. Moreover, the z-score in experiment [2] was 0.221; in experiment [3], 0.884 (inactive); in experiment [4] it was -0.0269 (inactive); in experiment [5] it was -0.294 (inactive).

`Cc1ccccc1C(O)C1C=CC2C(=O)N(c3ccccc3)C(=O)C2N1Nc1ccccc1` (stereo unspecified): the results for the composite z-score (in experiment [1]; in the experiment on XIP peptide (Xip251-270)) were 0.766 (inactive) and 0.889, respectively. Besides, the z-score in experiment [2] is -0.189; in experiment [3] it was -2.86 (inactive); in experiment [4], -1.2 (inactive); in experiment [5], -1.11 (inactive).

Turning to `C=CCOC(=O)[C@H]1[C@@H]2C(=O)O[C@@H](c3ccccc3)[C@@H](c3ccccc3)N2[C@@H](c2ccc(OCCOC(=O)[C@@H]3C[C@@H]4C(=O)N[C@@H](CCCC[N+](C)(C)C)C(=O)N4[C@@H]3c3ccc(O)cc3)cc2)[C@]12C(=O)Nc1ccc(I)cc12`, the values for the composite z-score (in experiment [1]; in the experiment on XIP peptide (Xip251-270)) were 0.557 (inactive) and 0.765, respectively. For the same molecule, the z-score was 0.0373 in experiment [2], 6.46 (inactive) in experiment [3], -0.337 (inactive) in experiment [4] and -0.0674 (inactive) in experiment [5].

Take `COC(=O)[C@@]1(Cc2ccc(OC)cc2)[C@H]2c3cc(C(=O)N4CCCC4)n(Cc4ccc(C(F)(F)F)nc4)c3C[C@H]2CN1C(=O)c1ccccc1`: the figures for the composite z-score (in experiment [1]; with XIP peptide (Xip251-270)) were 0.143 (inactive) and -0.39, respectively. Also, the z-score in experiment [2] is -1.5; in experiment [3], -5.12 (inactive); in experiment [4], 0.664 (inactive); in experiment [5], 0.712 (inactive).

For the molecule `NCCCCCCNC(=O)[C@@H]1C[C@@H]2C(=O)N3CCC[C@H]3C(=O)N2[C@@H]1c1cccc(OCCO)c1`, the results for the composite z-score (in experiment [1]; with XIP peptide (Xip251-270)) were 2.08 (inactive) and 0.2, respectively. Further, the z-score in experiment [2] is -0.772; in experiment [3] it was -4.9 (inactive); in experiment [4] it was -0.705 (inactive); in experiment [5], -0.405 (inactive).

Turning to `COC(=O)[C@@]1(Cc2ccccc2)[C@H]2c3cc(C(=O)N(C)C)n(Cc4ccc(S(C)(=O)=O)cc4)c3C[C@H]2CN1C(=O)c1ccccc1`, the results for the composite z-score (in experiment [1]; in the experiment with XIP peptide (Xip251-270)) were 1.22 (inactive) and 0.721, respectively. Besides, the z-score was -1.5 in experiment [2], -5.44 (inactive) in experiment [3], 0.492 (inactive) in experiment [4] and 0.38 (inactive) in experiment [5].

On to `O=C1[C@H]2C=C(I)[C@H](C[C@@H]2c2ccccc2)[C@@]12CO2`, for which the results for the composite z-score (in experiment [1]; in the experiment on XIP peptide (Xip251-270)) were -0.432 (inactive) and -0.321, respectively. Also, the z-score in experiment [2] was 1.46; in experiment [3], -1.96 (inactive); in experiment [4], -0.428 (inactive); in experiment [5] it was -0.0968 (inactive).

Turning to `CCCN1C(=O)[C@]2(CCC(=O)OC(C)(C)C)N=C(c3ccc(OCCCO)cc3)O[C@@H]2c2ccccc21`, the figures for the composite z-score (in experiment [1]; in the experiment with XIP peptide (Xip251-270)) were 0.55 (inactive) and 0.601, respectively. Besides, the z-score in experiment [2] was -2.33; in experiment [3] it was -3.37 (inactive); in experiment [4] it was -0.292 (inactive); in experiment [5], -0.312 (inactive).

With `C=CCN1C(=O)[C@@]2(O[C@@H](CCn3cc([C@H](O)c4ccccc4)nn3)[C@H]([Si](C)(C)c3ccc(OC)cc3)[C@H]2C)c2cc(N3C(=O)c4cccc5cccc3c45)ccc21`, the composite z-score in experiment [1] is 0.185 (inactive); in the experiment on XIP peptide (Xip251-270) it was 0.21. The z-score in experiment [2] was -0.816; in experiment [3] it was -3.29 (inactive); in experiment [4] it was -0.0586 (inactive); in experiment [5], 0.311 (inactive).

Regarding `O=C1O[C@@H](c2ccccc2)[C@@H](c2ccccc2)N2[C@@H](c3ccccc3OCCO)[C@]3(C(=O)Nc4ccc(C#CCCO)cc43)[C@@H](C(=O)NC[C@H](O)c3ccccc3)[C@H]12`, the composite z-score was 0.798 (inactive) in experiment [1] and 0.816 in the experiment with XIP peptide (Xip251-270). In addition, the z-score in experiment [2] is -1.81; in experiment [3], -3.98 (inactive); in experiment [4], 0.0469 (inactive); in experiment [5], 0.144 (inactive).

`COCCOC(=O)N1C(=O)[C@@]2(c3cc(C#CCC(C(=O)OC)C(=O)OC)ccc31)[C@H](c1ccc(O)cc1)N1[C@H](c3ccccc3)[C@H](c3ccccc3)OC(=O)[C@H]1[C@@H]2C(=O)Nc1nc2ccccc2s1`: the results for the composite z-score (in experiment [1]; with XIP peptide (Xip251-270)) were 1.49 (inactive) and 0.853, respectively. Besides, the z-score is -1.43 in experiment [2], -2.2 (inactive) in experiment [3], 0.03 (inactive) in experiment [4] and 0.0087 (inactive) in experiment [5].

As to `CCCC=C(CCC)[C@@H](NC(=O)c1ccc(C(F)(F)F)cc1)c1ccc(C(F)(F)F)cc1`, the composite z-score is 0.237 (inactive) in experiment [1] and 0.541 in the experiment with XIP peptide (Xip251-270). Besides, the z-score was -0.702 in experiment [2], -3.88 (inactive) in experiment [3], -0.136 (inactive) in experiment [4] and -0.377 (inactive) in experiment [5].

`COc1cc(C(O)C2C=CC3C(=O)N(c4ccccc4)C(=O)C3N2Nc2ccccc2)cc(OC)c1OC` (stereo unspecified): the composite z-score in experiment [1] is 1.1 (inactive); in the experiment with XIP peptide (Xip251-270) it was 0.746. Also, the z-score in experiment [2] was 0.808; in experiment [3], -3.96 (inactive); in experiment [4], -0.153 (inactive); in experiment [5], -0.522 (inactive).
